{"source": "PubChem BioAssay (EPA / NIEHS)", "key": {"[1]": {"target": "Collagenase 3 (Homo sapiens) (UniProt P45452)", "test": "NVS_ENZ_hMMP13: NovaScreen (NVS) Enzymatic Assay for human Matrix Metalloproteinase-13 (MMP13) (AID 2283182)", "description": "NVS_ENZ_hMMP13 is a biochemical, single-readout assay that uses extracted gene-proteins in a cell-free assay. Measurements were taken 1 hour after chemical dosing in a 96-well plate.NVS_ENZ_hMMP13 is one of one assay component(s) measured or calculated from the NVS_ENZ_hMMP13 assay. It is designed to make measurements of enzyme activity, a form of enzyme reporter, as detected with fluorescence intensity signals by Fluorescence technology.Data from the assay component NVS_ENZ_hMMP13 was analyzed into 1 assay endpoint. This assay endpoint, NVS_ENZ_hMMP13, was analyzed in the positive analysis fitting direction relative to DMSO as the negative control and baseline of activity. […] Furthermore, this assay endpoint can be referred to as a primary readout, because this assay has produced multiple assay endpoints where this one serves a enzymatic activity function. […]\nBinding assays used specific radioligands (tritiated, iodinated) with non-radioactive competitive displacement ligands in agonist or antagonist protocols (as indicated) and various reference compounds and inhibitors to titrate specific binding to receptors and transporters. Most enzyme assays (CYPs, kinases, phosphatases, proteases, HDACs) used recombinant protein and specific substrates (fluorescence mostly, some colorimetric and radioactive) and inhibitors, followed by a biochemical separation of substrate and product. […]"}, "[2]": {"target": "human Matrix Metalloproteinase-3 (MMP3), MMP3 (gene 4314) (UniProt P08254)", "sequence (P08254 whole entry, looked up)": "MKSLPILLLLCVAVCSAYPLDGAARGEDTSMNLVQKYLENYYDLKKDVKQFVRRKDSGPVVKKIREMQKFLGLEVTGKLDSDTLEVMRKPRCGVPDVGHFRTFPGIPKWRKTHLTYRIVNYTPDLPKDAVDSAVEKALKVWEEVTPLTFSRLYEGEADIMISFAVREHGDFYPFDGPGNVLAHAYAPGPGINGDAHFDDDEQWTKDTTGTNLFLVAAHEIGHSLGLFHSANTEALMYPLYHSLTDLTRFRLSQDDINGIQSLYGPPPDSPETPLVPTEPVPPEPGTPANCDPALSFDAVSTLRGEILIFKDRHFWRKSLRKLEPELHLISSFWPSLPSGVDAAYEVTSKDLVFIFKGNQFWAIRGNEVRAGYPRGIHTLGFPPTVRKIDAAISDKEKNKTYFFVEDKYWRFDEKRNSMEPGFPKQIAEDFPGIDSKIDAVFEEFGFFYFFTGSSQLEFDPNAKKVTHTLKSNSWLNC", "test": "NVS_ENZ_hMMP3: NovaScreen (NVS) Enzymatic Assay for human Matrix Metalloproteinase-3 (MMP3) (AID 2283185)", "how_it_was_run": "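Fluorescent substrate turnover by recombinant MMP3 read after 1 h, signal loss scored against DMSO. Compounds first run in duplicate at 25 uM single dose, then actives confirmed by concentration series.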"}, "[3]": {"target": "human Mitogen- and Stress-activated Protein Kinase-1 (Msk1), RPS6KA5 (gene 9252) (UniProt O75582)", "sequence (O75582 whole entry, looked up)": "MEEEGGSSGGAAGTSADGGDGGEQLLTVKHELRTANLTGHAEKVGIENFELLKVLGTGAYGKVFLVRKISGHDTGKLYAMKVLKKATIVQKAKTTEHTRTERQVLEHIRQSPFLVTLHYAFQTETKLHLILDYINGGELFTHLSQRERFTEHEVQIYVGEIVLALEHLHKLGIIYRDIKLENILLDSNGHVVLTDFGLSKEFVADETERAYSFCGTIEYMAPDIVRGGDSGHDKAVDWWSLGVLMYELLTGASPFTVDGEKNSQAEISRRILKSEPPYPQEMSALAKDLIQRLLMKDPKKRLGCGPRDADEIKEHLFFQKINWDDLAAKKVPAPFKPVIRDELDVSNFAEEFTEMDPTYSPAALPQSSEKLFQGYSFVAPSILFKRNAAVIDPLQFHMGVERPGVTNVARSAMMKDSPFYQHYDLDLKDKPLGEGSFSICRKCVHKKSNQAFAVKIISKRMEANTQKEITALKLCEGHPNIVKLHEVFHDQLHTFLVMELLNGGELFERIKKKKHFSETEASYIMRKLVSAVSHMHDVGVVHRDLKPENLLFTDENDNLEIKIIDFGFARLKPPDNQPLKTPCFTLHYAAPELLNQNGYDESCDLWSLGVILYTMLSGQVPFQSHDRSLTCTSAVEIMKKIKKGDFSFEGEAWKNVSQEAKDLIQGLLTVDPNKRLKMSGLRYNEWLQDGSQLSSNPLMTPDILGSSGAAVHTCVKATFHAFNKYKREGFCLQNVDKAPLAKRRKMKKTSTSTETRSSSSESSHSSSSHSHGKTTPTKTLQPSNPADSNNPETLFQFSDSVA", "test": "NVS_ENZ_hMsk1: NovaScreen (NVS) Enzymatic Assay for human Mitogen- and Stress-activated Protein Kinase-1 (Msk1) (AID 2283187)", "how_it_was_run": "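Chemicals first run in duplicate at 25 uM, with actives followed up in singleton concentration series to 50 uM maximum. Enzyme activity came from substrate/product mobility-shift separation with fluorescence detection after 1 h incubation of the recombinant protein.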"}, "[4]": {"target": "human Phosphodiesterase 4A1 (PDE4A1), PDE4A (gene 5141) (UniProt P27815)", "sequence (P27815 whole entry, looked up)": "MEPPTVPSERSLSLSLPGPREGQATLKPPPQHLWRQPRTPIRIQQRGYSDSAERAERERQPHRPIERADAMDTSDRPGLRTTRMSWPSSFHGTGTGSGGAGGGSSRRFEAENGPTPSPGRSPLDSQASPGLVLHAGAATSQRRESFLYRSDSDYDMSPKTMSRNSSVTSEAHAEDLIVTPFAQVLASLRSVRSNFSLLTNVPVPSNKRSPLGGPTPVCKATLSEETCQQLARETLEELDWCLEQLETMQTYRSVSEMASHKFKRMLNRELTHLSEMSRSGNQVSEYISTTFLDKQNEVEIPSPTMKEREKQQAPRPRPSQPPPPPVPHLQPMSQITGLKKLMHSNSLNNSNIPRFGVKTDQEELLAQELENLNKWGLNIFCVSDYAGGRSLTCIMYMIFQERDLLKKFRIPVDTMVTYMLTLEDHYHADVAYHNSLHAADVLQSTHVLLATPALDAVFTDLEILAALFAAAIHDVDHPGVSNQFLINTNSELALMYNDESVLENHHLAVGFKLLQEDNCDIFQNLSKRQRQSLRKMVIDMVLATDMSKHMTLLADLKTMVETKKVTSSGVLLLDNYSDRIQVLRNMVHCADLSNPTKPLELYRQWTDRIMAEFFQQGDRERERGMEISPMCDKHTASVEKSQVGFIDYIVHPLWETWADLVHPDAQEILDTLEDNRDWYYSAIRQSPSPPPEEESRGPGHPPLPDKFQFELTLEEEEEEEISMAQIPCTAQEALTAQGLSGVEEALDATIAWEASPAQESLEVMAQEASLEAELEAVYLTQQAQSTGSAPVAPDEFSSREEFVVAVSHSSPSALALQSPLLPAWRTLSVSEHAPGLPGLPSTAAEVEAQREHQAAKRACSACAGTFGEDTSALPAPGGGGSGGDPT", "test": "NVS_ENZ_hPDE4A1: NovaScreen (NVS) Enzymatic Assay for human Phosphodiesterase 4A1 (PDE4A1) (AID 2283191)", "how_it_was_run": "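Fluorescent substrate turnover by recombinant PDE4A1 read after 1 h by mobility-shift separation. Primary duplicate screen at 25 uM; hits retested in concentration series with a 50 uM maximum, relative to DMSO.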"}, "[5]": {"target": "cAMP-dependent protein kinase catalytic subunit alpha (Homo sapiens) (UniProt P17612)", "test": "NVS_ENZ_hPKA: NovaScreen (NVS) Enzymatic Assay for human Protein Kinase A (PKA) (AID 2283192)", "how_it_was_run": "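Cell-free kinase activity read by fluorescence after mobility-shift separation of substrate and product, 1 h post-dosing. Single-concentration duplicate screen (25 uM) preceded singleton concentration series (top 50 uM); loss of signal versus DMSO.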"}, "[6]": {"target": "human Matrix Metalloproteinase-7 (MMP7), MMP7 (gene 4316) (UniProt P09237)", "sequence (P09237 whole entry, looked up)": "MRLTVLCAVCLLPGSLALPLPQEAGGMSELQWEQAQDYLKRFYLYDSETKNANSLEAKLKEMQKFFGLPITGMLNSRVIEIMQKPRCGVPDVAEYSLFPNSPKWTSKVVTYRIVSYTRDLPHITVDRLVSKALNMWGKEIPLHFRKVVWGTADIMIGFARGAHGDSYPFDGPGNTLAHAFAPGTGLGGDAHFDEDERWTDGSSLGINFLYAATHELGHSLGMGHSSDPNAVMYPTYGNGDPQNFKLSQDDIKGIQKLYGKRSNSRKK", "test": "NVS_ENZ_hMMP7: NovaScreen (NVS) Enzymatic Assay for human Matrix Metalloproteinase-7 (MMP7) (AID 2283183)", "how_it_was_run": "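Compounds first tested at 25 uM in duplicate, then at up to 50 uM in concentration series if active. Protease activity measured by fluorescence intensity 1 h after dosing, with fitting relative to DMSO.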"}, "[7]": {"target": "human Matrix Metalloproteinase-2 (MMP2), MMP2 (gene 4313) (UniProt P08253)", "sequence (P08253 whole entry, looked up)": "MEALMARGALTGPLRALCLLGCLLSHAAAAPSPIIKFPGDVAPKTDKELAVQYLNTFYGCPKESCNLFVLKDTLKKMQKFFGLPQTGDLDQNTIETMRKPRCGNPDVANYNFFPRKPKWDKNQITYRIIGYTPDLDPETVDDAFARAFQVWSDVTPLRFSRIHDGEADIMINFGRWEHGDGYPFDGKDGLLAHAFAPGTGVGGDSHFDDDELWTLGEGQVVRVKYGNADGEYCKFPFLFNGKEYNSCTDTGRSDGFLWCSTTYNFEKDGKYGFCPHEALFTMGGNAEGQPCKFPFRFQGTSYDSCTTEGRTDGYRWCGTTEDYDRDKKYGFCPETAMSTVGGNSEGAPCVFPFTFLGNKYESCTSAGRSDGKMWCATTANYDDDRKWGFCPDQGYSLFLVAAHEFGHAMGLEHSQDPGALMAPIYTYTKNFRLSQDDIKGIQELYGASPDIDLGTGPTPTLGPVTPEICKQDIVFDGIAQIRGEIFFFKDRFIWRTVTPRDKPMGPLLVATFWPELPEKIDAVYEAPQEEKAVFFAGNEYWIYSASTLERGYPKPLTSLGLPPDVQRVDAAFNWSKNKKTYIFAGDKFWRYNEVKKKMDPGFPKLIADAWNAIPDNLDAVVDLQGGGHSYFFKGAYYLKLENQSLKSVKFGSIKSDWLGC", "test": "NVS_ENZ_hMMP2: NovaScreen (NVS) Enzymatic Assay for human Matrix Metalloproteinase-2 (MMP2) (AID 2283184)", "how_it_was_run": "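Compounds first screened in duplicate at a single 25 uM, with actives followed up in concentration series. Recombinant human MMP2 cleaves a fluorogenic substrate; fluorescence taken at 1 h, inhibition fitted relative to DMSO.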"}}, "note": "Records with an inconclusive call do not appear. Activity calls are given as the source filed them. Rule for the calls: active = hit-call score of the fitted dose curve at least 0.9, where 1 is the maximum; inconclusive = response in the unintended direction; inactive = score below 0.9.", "data": [{"smiles": "O=C(c1ccc(OCCN2CCCCC2)cc1)c1c(-c2ccc(O)cc2)sc2cc(O)ccc12", "values": [{"measurement": "AC50", "setting": "[1]", "result": "17.4 µM (active)"}, {"measurement": "outcome", "setting": "[2]", "result": "inactive"}, {"measurement": "AC50", "setting": "[3]", "result": "22.1 µM (active)"}, {"measurement": "outcome", "setting": "[4]", "result": "inactive"}, {"measurement": "AC50", "setting": "[5]", "result": "16.7 µM (active)"}]}, {"smiles": "CC/C(=C(\\c1ccccc1)c1ccc(OCCN(C)C)cc1)c1ccccc1", "values": [{"measurement": "AC50", "setting": "[1]", "result": "42.5 µM (active)"}, {"measurement": "outcome", "setting": "[6]", "result": "inactive"}, {"measurement": "outcome", "setting": "[7]", "result": "inactive"}, {"measurement": "outcome", "setting": "[3]", "result": "inactive"}, {"measurement": "AC50", "setting": "[4]", "result": "27.9 µM (active)"}, {"measurement": "outcome", "setting": "[5]", "result": "inactive"}]}]}
